Laboratory results from PubChem BioAssay AID624309 (Sanford-Burnham Center for Chemical Genomics, 2012).
In all, about 2,000 compounds went through this assay and about 260 (13%) were called active. A selection follows. Values without a mark were called inactive. No stated cut-off is given here; in the data, active means inhibition mostly above about 42% (no sharp cut-off); inactive means mostly below about 42%.

Test system: Nicotinate mononucleotide adenylyltransferase NadD (Staphylococcus aureus N315)
Test: inhibitors of S. aureus NadD, confirmation, biochemical, colorimetric, single concentration (AID 624309)
Conditions: purified S. aureus NadD, colorimetric enzyme assay; at 20 µM; stronger effect = higher value

How did the inhibition turn out when `COc1ccc(NS(=O)(=O)c2ccc(NC(=S)NC(=O)/C=C/c3ccc(C)cc3)cc2)nn1` was run?
Its inhibition is 58.1% (active).

Which inhibition does the source give for `CC(=O)Nc1ccc(Nc2cc(C)nc(Nc3ccc(NC(C)=O)cc3)n2)cc1` here?
Its inhibition is 9.22%.

How did the inhibition turn out when `COc1ccc(NC(=O)/C(C#N)=C\c2cc(OC)c(OCc3ccc(C(=O)O)cc3)cc2Br)cc1` was run?
Its inhibition is 11%.

Which inhibition does the source give for `CCOc1ccc2nc(N3CCCN(C(=O)Nc4ccccc4C)CC3)c(C#N)cc2c1` here?
Its inhibition is -3.08%.

With `COc1ccccc1/C=C/C=N/n1c(-c2ccc(Cl)cc2Cl)n[nH]c1=S` as the molecule, how does the inhibition read?
The inhibition was 17.4%.

For `O=C(NCC(=O)N1CCN(c2ccccc2O)CC1)c1ccc2ccccc2c1`, which inhibition is on record?
Its inhibition is 34.8%.

How did the inhibition turn out when `N#CCC(=O)Nc1ccc(C(=O)OCC(=O)Nc2sc3c(c2C#N)CCCC3)cc1` was run?
Its inhibition is 24.8%.

For `COc1cccc(-c2nn(-c3ccccc3)cc2/C=C(\C#N)C(=O)NCCCn2ccnc2)c1`, which inhibition is on record?
The inhibition was 2.7%.

Which inhibition does the source give for `COc1ccc(NS(=O)(=O)c2cc(NC(=O)CC(=O)c3ccc([N+](=O)[O-])cc3)ccc2C)cc1` here?
Its inhibition is 28.1%.

Which inhibition does the source give for `O=C(CSc1nnc(-c2cccnc2)n1Cc1ccco1)c1ccc(Cl)c(Cl)c1` here?
The inhibition was 32.6%.

Which inhibition does the source give for `Cc1ccc(-c2cc(C(=O)N/N=C/C=C/c3ccco3)c3ccccc3n2)cc1C` here?
The inhibition was 4.81%.

Which inhibition does the source give for `Cc1ccc2nc(/C(C#N)=C\c3ccc(OC(=O)c4cccs4)cc3)[nH]c2c1` here?
The inhibition was 21%.

For `N#CC1=C(SCc2ccc(C#N)cc2)N=C(N)C(c2nc(-c3ccccc3)cs2)C12CCCCC2` (centres undefined), which inhibition is on record?
The inhibition was 24.2%.

`Cc1cc(C)c2nc(-c3cccnc3)cc(C(=O)Nc3ccc(S(=O)(=O)Nc4onc(C)c4C)cc3)c2c1` was tested. Which inhibition did it give?
Its inhibition is 64% (active).

For `COc1ccc(C(=O)Nc2cccc(/C=C(/CCC(=O)O)c3nc4ccccc4s3)c2)cc1`, which inhibition is on record?
Its inhibition is 35.7%.

Which inhibition does the source give for `COc1ccc(-c2nn(-c3ccccc3)cc2/C=N/Nc2ccccn2)cc1OC` here?
Its inhibition is 5.86%.

`CC(C)c1ccc2c(c1)c(SC(C)(C)C)c(CC(C)(C)C(=O)O)n2Cc1ccc(Cl)cc1` was tested. Which inhibition did it give?
The inhibition was 28.1%.

Which inhibition does the source give for `CCCn1c(C(C)Nc2nc(-c3ccc(C)cc3)cs2)nc2cc(Cl)c(N3CCCCC3)cc21` (centres undefined) here?
The inhibition was 0.81%.

For `COc1cccc(OCc2cc(/C=N/NC(=O)c3nc(Cl)c(Cl)c(N)c3Cl)ccc2OC)c1`, which inhibition is on record?
Its inhibition is 25.3%.

`COCCCn1c(=O)/c(=C/c2ccccc2OC(C)C)s/c1=C(\C#N)C(=O)Nc1ccc(C(=O)O)cc1` was tested. Which inhibition did it give?
The inhibition was 12.9%.

How did the inhibition turn out when `NS(=O)(=O)c1ccc(NC(=O)COC(=O)c2c3c(nc4ccccc24)/C(=C\c2ccc4c(c2)OCO4)CCC3)cc1` was run?
Its inhibition is 74.4% (active).

For `NC(CSC(c1ccccc1)(c1ccccc1)c1ccc(-c2ccccc2)cc1)C(=O)O` (centres undefined), which inhibition is on record?
The inhibition was 54.7% (active).

For `Cc1nn(-c2ccccc2)c(C)c1/C=N/NC(=O)CSc1nc2ccccc2c(=O)n1-c1ccccc1`, which inhibition is on record?
The inhibition was 8.17%.

With `CCC(NC(=O)c1cc(COc2ccc(F)c(F)c2)on1)c1ccncc1` (centres undefined) as the molecule, how does the inhibition read?
The inhibition was 2.18%.

With `Cc1ccc(N2C(=O)C3N=NN(CC(=O)N4N=C(c5cccc6ccccc56)CC4c4ccccc4)C3C2=O)cc1` (centres undefined) as the molecule, how does the inhibition read?
Its inhibition is 33.1%.

For `Cn1cncc1C#Cc1c(-c2ccsc2)sc2ccccc12`, which inhibition is on record?
Its inhibition is 9.54%.

With `O=C(Nc1cccc(-c2nc3ccccc3[nH]2)c1)c1ccc(C(=O)Nc2cccc(-c3nc4ccccc4[nH]3)c2)cc1` as the molecule, how does the inhibition read?
The inhibition was 34.9%.

How did the inhibition turn out when `COc1ccc(Br)cc1/C=N/Nc1ccc(S(=O)(=O)Nc2ccccc2C(=O)O)cc1[N+](=O)[O-]` was run?
Its inhibition is 73.9% (active).

For `CCOc1ccc(-c2n[nH]c(=S)n2/N=C/c2cc3c(cc2[N+](=O)[O-])OCO3)cc1`, which inhibition is on record?
Its inhibition is 4.81%.

How did the inhibition turn out when `COc1ccc(C(=O)/C=C/c2ccc(-c3ccccc3)cc2)cc1CSCC(=O)O` was run?
The inhibition was 46.5%.

`Cc1oc2c(C)c3oc(=O)c(CC(=O)N[C@@H](CC(C)C)C(=O)N[C@@H](Cc4ccccc4)C(=O)O)c(C)c3cc2c1C` was tested. Which inhibition did it give?
The inhibition was 43.8%.

With `COc1ccc(C2=NN(C(=O)CSc3nc(=O)n4ccc(C)cc4n3)C(c3ccc(C)cc3)C2)cc1` (centres undefined) as the molecule, how does the inhibition read?
Its inhibition is 18.2%.

How did the inhibition turn out when `CCCCCCc1cc2cc(-c3nnc(-c4ccccc4)o3)c(=O)oc2cc1O` was run?
The inhibition was -1.61%.

With `Cc1ccc(Cn2c(C)nc3c(c2=O)c2nc4ccccc4nc2n3Cc2ccco2)cc1` as the molecule, how does the inhibition read?
Its inhibition is 11.8%.

`CCN(CC)C(=O)c1sc2nc(-c3ccccc3)ccc2c1N` was tested. Which inhibition did it give?
The inhibition was -11.1%.

How did the inhibition turn out when `CCCn1c(C)cc(-c2csc(NC(=O)CCc3nc4ccccc4c(=O)[nH]3)n2)c1C` was run?
Its inhibition is 25.1%.

`Cc1cc2nc(-c3ccco3)c(Cc3cccc(F)c3)n2c(C)c1Br` was tested. Which inhibition did it give?
Its inhibition is 22.4%.

For `C=CC1=C(C(=O)O)N2C(=O)[C@@H](NC(=O)/C(=N/OCC(=O)O)c3csc(N)n3)[C@H]2SC1`, which inhibition is on record?
The inhibition was 95.8% (active).

With `Cc1ccc(Cc2cnc(NC(=O)/C(C#N)=C/c3ccc(-c4cccc([N+](=O)[O-])c4)o3)s2)cc1` as the molecule, how does the inhibition read?
Its inhibition is 5.75%.

Which inhibition does the source give for `Cc1cc(C)c(S(=O)(=O)NN=C2c3ccccc3[C@H]3Cc4csc[n+]4[C@@H]23)c(C)c1` here?
Its inhibition is 30.1%.

Which inhibition does the source give for `Cc1nn2c(c1-c1ccccc1)N=C(c1ccco1)CC2c1ccccc1` (centres undefined) here?
Its inhibition is 21.2%.

With `CCn1cc(C(=O)NCCCN2CCCCCC2)c(=O)c2cc(S(=O)(=O)N3CCc4ccccc4C3)ccc21` as the molecule, how does the inhibition read?
The inhibition was -16.2%.

`CS(=O)(=O)c1sc2nc(-c3ccccc3)cc(-c3ccccc3)c2c1N` was tested. Which inhibition did it give?
The inhibition was 1.76%.

Which inhibition does the source give for `C#Cc1cc(N2CCN(C(=O)c3ccoc3)CC2)n2nc(-c3cccc(Cl)c3)cc2n1` here?
The inhibition was 25.9%.

For `CC(C)(C)C(=O)Nc1ccc(C(=O)N/N=C/c2ccccc2OC(=O)c2ccc(Cl)cc2Cl)cc1`, which inhibition is on record?
Its inhibition is 0.49%.

`Cc1ccc(Cn2c(=N)c(S(=O)(=O)c3ccc(C)cc3)cc3c(=O)n4ccccc4nc32)cc1` was tested. Which inhibition did it give?
Its inhibition is 20.4%.

For `O=C(O)c1ccc(COCC(F)(F)F)cc1`, which inhibition is on record?
The inhibition was 10.3%.

`CCOc1ccc2nc(/N=C/c3nc(-c4ccccc4)oc3O)sc2c1` was tested. Which inhibition did it give?
The inhibition was 5.96%.

For `Cc1ccc(-n2c(SCC(=O)N/N=C/C=C/c3ccccc3[N+](=O)[O-])nc3ccccc3c2=O)cc1`, which inhibition is on record?
The inhibition was 3.65%.
